22 molecules from PubChem BioAssay (NCATS) can be followed below.

Structures are written as SMILES. Records with an inconclusive call do not appear. The source made the active and inactive calls. Unless noted, calls come from the whole dose curve; as a rule, active = well fitted curve in the direction sought with a large enough effect; inconclusive = small, poorly fitted or top-dose-only effect, or another doubt; inactive = no such curve, though single readings can be large; an effect the other way counts as inactive or inconclusive.

The nature of experiment [1]: Cytotoxicity counterscreen for NFkB agonists and antagonists (AID 624476).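 Note: cells exposed to compound for 48 hours.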 Note: potency is the fitted concentration of half-maximal effect. Background: A counterscreen serves to expose hits that act by an unwanted route or on another target.
Experiment [2] can be described thus: qHTS Assay for Identification of Small Molecule Agonists for NFkB Signaling Pathway. (AID 624478).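 Note: compounds tested together with TNF alpha at its EC50 of 10 pM; 0% is about no effect.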 A digest of the protocol: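 Assay medium contained 0.5% FBS and 10 mM HEPES pH 7.3. Compounds were added together with TNF alpha (10 pM final), incubated 5 h at 37 C, and the beta-lactamase signal was measured fluorometrically.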
Background: qHTS replaces the single test concentration by a dilution series.

A short description of experiment [3]: qHTS Assay for Identification of Small Molecule Antagonists for NFkB Signaling Pathway. (AID 624479; calls by dose curve;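 note: pathway stimulated with TNF alpha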; note: potency is the fitted concentration of half-maximal effect).
The nature of experiment [4]: Cell Proliferation Assay against the TMD8 Cell Line (AID 651645).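 Note: cells exposed to compound for 48 h before reading.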 The conditions noted are these: TMD8 DLBCL cell line proliferation/viability; at 46.1 µM (top of the series). The method, boiled down: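 Viability by CellTiter-Glo after 48 h compound exposure of 500 log-phase TMD8 cells per well (RPMI, 5% FBS). Percent activity scaled between DMSO (100%) and 9.2 uM final bortezomib (0%).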

Experiment [5] can be described thus: Cell Proliferation Assay against the HBL1 Cell Line (AID 651646).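 Note: cells exposed to compound for 48 h before reading.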 As to conditions: HBL1 DLBCL cells; at 46.1 µM (top of the series). A digest of the protocol: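 CellTiter-Glo luminescence after 48 h compound exposure at 37C gives percent activity, with DMSO as 100% and 9.2 uM bortezomib final as 0%. Cells: 500 log-phase HBL1 per well, RPMI plus 5% FBS.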
The nature of experiment [6]: Cell Proliferation Assay against the TMD8 Cell Line (Caspase readout at 16 hrs) (AID 651712). Note: potency is the fitted concentration of half-maximal effect. The method, boiled down: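 Caspase-Glo luminescence measured apoptosis after a 16 h, 37 C compound exposure of TMD8 cells (500 cells/well, 5% FBS RPMI). DMSO set 0% and bortezomib at 9.2 uM final set 100% activity.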
Experiment [7] can be described thus: Cell Proliferation Assay against the TMD8 Cell Line (Caspase readout at 8 hrs) (AID 651713). Note: potency is the fitted concentration of half-maximal effect. The method, boiled down:
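Luminescent caspase 3/7 assay; TMD8 cells, 8 h treatment at 37C, 5% CO2. Normalisation: DMSO 0%, 9.2 uM bortezomib 100%.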

Regarding `O=C(NCCS(=O)(=O)c1ccc(C(F)(F)F)cn1)c1ccc(Cl)cc1`, the Potency result in experiment [1], in experiment [3], in experiment [6] and in experiment [7] was “inactive” throughout. Also, the outcome in experiment [2] was inactive. In experiment [4], the viability (% of control) is 96.1%. The viability, percent of control in experiment [5] is 92%.
Turning to `CC(C)c1ccc(Cn2ccc3c4c(N)nc(NC5CC5)nc4ccc32)cc1`, the figures for the Potency in experiment [1], in experiment [3] and in experiment [7] were 9.35 µM (active), 16.8 µM (active) and 6.62 µM (active), respectively. For the same molecule, the molecule was called inactive in experiment [2]. Besides, in experiment [4], the viability (% of control) came to 1.25%. In addition, in experiment [5], the viability, percent of control turned out to be 1.62%.
`CC(C)c1ccccc1Cc1cc(C(=O)Nc2ccc(S(=O)(=O)c3ccccc3C(C)(C)C)cc2)c(O)c(O)c1O`: the Potency is 14.8 µM (active) in experiment [1], 13.3 µM (active) in experiment [3] and 6.62 µM (active) in experiment [6]. For the same molecule, the molecule was called inactive in experiment [2]. The viability, percent of control in experiment [5] worked out at 21.6%.
Regarding `CC[C@@H]1C(=O)N(C)c2cnc(Nc3ccc(C(=O)NC4CCC(N5CCN(CC6CC6)CC5)CC4)cc3OC)nc2N1C(C)C` (some centres not stated), the results for the Potency in experiment [1], in experiment [3] and in experiment [7] were 13.2 µM (active), 5.3 µM (active) and 26.4 µM (active), respectively. In addition, the outcome in experiment [2] was inactive. The viability (% of control) in experiment [4] was 3.58%. In experiment [5], the viability, percent of control is 4.22%.
On to `CC(=O)OCCN1C(=O)c2c(C)nc3ccc(S(=O)(=O)N4CCOCC4)cc3c2C1=O`, for which the Potency result in experiment [1], in experiment [3], in experiment [6] and in experiment [7] was “inactive” each time. In addition, in experiment [2], the molecule was classed as inactive. The viability (% of control) in experiment [4] was found to be 94.5%. In addition, the viability, percent of control in experiment [5] was 105%.
With `O=C(C=Cc1cccnc1)NCCCCC1CCN(C(=O)c2ccccc2)CC1`, the Potency result in experiment [1], in experiment [3], in experiment [6] and in experiment [7] was “inactive” in each case. In addition, the result in experiment [2] was inactive. Also, in experiment [4], the viability (% of control) worked out at 7.31%. Further, in experiment [5], the viability, percent of control worked out at 53.4%.
On to `O=C(C=Cc1c(C(=O)O)[nH]c2cc(Cl)cc(Cl)c12)Nc1ccccc1`, for which the Potency entry in experiment [1], in experiment [3], in experiment [6] and in experiment [7] was “inactive” in each case. For the same molecule, in experiment [2], the molecule was classed as inactive. Moreover, the viability (% of control) in experiment [4] was 103%. Further, in experiment [5], the viability, percent of control was 112%.
Take `CCN1CCN(Cc2ccc(-c3cc4c(N[C@H](C)c5ccccc5)ncnc4[nH]3)cc2)CC1`: the Potency in experiment [1] was 33.2 µM (active); in experiment [3], 16.8 µM (active); in experiment [6], 16.6 µM (active). In addition, in experiment [2], the molecule was classed as inactive. In addition, the viability, percent of control in experiment [5] was 1.9%.
On to `O=C(O)[C@H](Cc1c[nH]c2ccccc12)N1C(=O)c2ccccc2C1=O`, for which the Potency entry in experiment [1], in experiment [3], in experiment [6] and in experiment [7] was “inactive” each time. Further, the molecule was called inactive in experiment [2]. Besides, the viability (% of control) in experiment [4] was found to be 104%. For the same molecule, the viability, percent of control in experiment [5] is 130%.
On to `CC(C)(C)c1cnc(CSc2cnc(NC(=O)C3CCNCC3)s2)o1`, for which the Potency was 0.166 µM (active) in experiment [1], 0.0473 µM (active) in experiment [3] and 0.0935 µM (active) in experiment [7]. The outcome in experiment [2] was inactive. In experiment [4], the viability (% of control) amounted to 3.42%. Moreover, the viability, percent of control in experiment [5] stood at 36.4%.
Regarding `CC1(C)OC2=C(C(=O)c3ccccc3C2=O)[C@H](NCc2ccccc2)[C@H]1O`, the Potency is 5.26 µM (active) in experiment [1] and 3.75 µM (active) in experiment [3]. The molecule was called inactive in experiment [2]. For the same molecule, the viability, percent of control in experiment [5] was determined as 6.45%. The Potency result in experiment [6] was “inactive”.
`COc1cccc2nc(-c3cccs3)nc(NN3C(=O)C=C(C)C3=O)c12`: in experiment [1], the Potency entry is “inactive”. In addition, the call in experiment [2] was inactive. In addition, the Potency is 0.841 µM (active) in experiment [3] and 0.166 µM (active) in experiment [7]. Besides, the viability (% of control) in experiment [4] is 3.01%. The viability, percent of control in experiment [5] is 3.09%.
For the molecule `CCCCN1CCC(CNC(=O)c2c3n(c4ccccc24)CCCO3)CC1`, the Potency entry in experiment [1], in experiment [3], in experiment [6] and in experiment [7] was “inactive” each time. In addition, in experiment [2], the molecule was classed as inactive. Also, the viability, percent of control in experiment [5] was 93.7%.
In the case of `Nc1nccc(Oc2ccc(NC(=O)c3c[nH]cc(-c4ccc(F)cc4)c3=O)cc2F)c1Cl`, the results for the Potency in experiment [1] and in experiment [3] were 18.7 µM (active) and 5.95 µM (active), respectively. The viability, percent of control in experiment [5] is 14.4%. Moreover, the Potency result in experiment [6] and in experiment [7] was “inactive” each time.
In the case of `CN(c1ncccc1CNc1nc(Nc2ccc3c(c2)CC(=O)N3)ncc1C(F)(F)F)S(C)(=O)=O`, the figures for the Potency in experiment [1], in experiment [3] and in experiment [7] were 10.5 µM (active), 1.49 µM (active) and 8.33 µM (active), respectively. Also, in experiment [2], the call was inactive. For the same molecule, the viability, percent of control in experiment [5] came to 40.9%.
As to `O=C(Nc1cc(C(F)(F)F)cc(C(F)(F)F)c1)c1cc(Cl)ccc1O`, the Potency in experiment [1] is 0.235 µM (active); in experiment [6], 0.296 µM (active). In experiment [2], the molecule was called inactive. In addition, the viability (% of control) in experiment [4] came out at 1.86%. Further, the viability, percent of control in experiment [5] was found to be 12.7%.
For `C=CCn1c(=O)c2cnc(Nc3ccc(N4CCN(C)CC4)cc3)nc2n1-c1cccc(C(C)(C)O)n1`, the Potency in experiment [1] was 1.66 µM (active). Moreover, the outcome in experiment [2] was inactive. In experiment [5], the viability, percent of control came out at 31.1%.
Take `COc1cc2ncnc(Nc3ccc(F)c(Cl)c3)c2cc1NC(=O)C=CCN1CCCCC1`: the Potency was 20.9 µM (active) in experiment [1], 16.8 µM (active) in experiment [3] and 23.5 µM (active) in experiment [7]. In experiment [2], the outcome was inactive. Also, the viability, percent of control in experiment [5] amounted to 0.0432%.
On to `Cn1cc(-c2[nH]c3cc(NC(=O)[C@H](N)C4CCCCC4)cc4c3c2C=NNC4=O)cn1`, for which the molecule was called inactive in experiment [2]. For the same molecule, in experiment [3], the Potency result is “inactive”. The viability (% of control) in experiment [4] came to 2.55%. In addition, the viability, percent of control in experiment [5] is 21.5%. Besides, the Potency in experiment [6] was 0.166 µM (active).
For `COC(=O)c1ccc2c(C(=Nc3ccc(N(C)C(=O)CN4CCN(C)CC4)cc3)c3ccccc3)c(O)[nH]c2c1`, the Potency is 23.5 µM (active) in experiment [1], 0.469 µM (active) in experiment [6] and 26.4 µM (active) in experiment [7]. Also, the molecule was called inactive in experiment [2]. Moreover, the viability (% of control) in experiment [4] amounted to 1.41%. Also, the viability, percent of control in experiment [5] stood at 2.34%.
For the molecule `C=C1C(=CC=C2CCCC3(C)[C@@H]([C@H](C)C=CC=CC(O)(CC)CC)CC[C@@H]23)C[C@@H](O)C[C@@H]1O` (some centres not stated), the Potency is 23.5 µM (active) in experiment [1] and 16.8 µM (active) in experiment [3]. For the same molecule, the viability, percent of control in experiment [5] was found to be 2.25%.
For the molecule `CC(NCc1ccc2c(c1)nc(NC(=O)c1ccc(-c3cn[nH]c3)s1)n2CC(C)(C)O)C(C)(C)C` (configuration not stated), the Potency in experiment [1] is 0.332 µM (active); in experiment [3], 0.0266 µM (active); in experiment [7] it was 0.332 µM (active). The result in experiment [2] was inactive. Further, in experiment [5], the viability, percent of control worked out at 1.76%.
